Measurements: PubChem BioAssay (EPA / NIEHS)
Inconclusive results are not listed. Some structures have more than one record in an assay (separate samples or runs), and their calls can disagree. Calls of active or inactive are those of the source. How the source made its calls, unless noted: active means hit-call score of the fitted dose curve at least 0.9, where 1 is the maximum; inactive means score below 0.9.

What was measured:
[1] = molecular target: Nuclear respiratory factor 1 (Homo sapiens) (UniProt Q16656); test: ATG_NRF1_CIS: Attagene CIS-FACTORIAL HepG2 Assay for human Nuclear Respiratory Factor 1 (NRF1) Orphan Gene (AID 2282987); details: HepG2 NRF1 cis-element reporter, Attagene multiplex; actives raise or lower the signal
Procedure, shortened: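 Transcriptional reporter readout, one component of a 52-endpoint multiplexed HepG2 panel. Exposure 24 h; mRNA detected via RT-PCR and fluorescent capillary electrophoresis; fitting in both directions against DMSO.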

[2] = ATG_NFI_CIS: Attagene CIS-FACTORIAL HepG2 Assay for human Nuclear Factor I (NFI) (AID 2282989); details: HepG2 cis-regulatory reporter, NFI response element transcription; actives raise or lower the signal
Procedure, shortened: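 HepG2, transient MRTU, 24 h exposure; RNA→cDNA→PCR→FAM label→HpaI→CE fluorescence. Bidirectional fit, DMSO = baseline.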

[3] = molecular target: Myc proto-oncogene protein (Homo sapiens) (UniProt P01106); test: ATG_Myc_CIS: Attagene CIS-FACTORIAL HepG2 Assay for human Myelocytomatosis (Myc) Proto-Oncogene Transcription Factor (AID 2282990); details: HepG2, Attagene cis-reporter transcription factor activity; actives raise or lower the signal
Procedure, shortened: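 DMSO-normalised, bidirectionally fitted reporter mRNA signal. HepG2 cells transfected with cis reporter constructs, treated 24 h; transcripts detected by RT-PCR, 6-FAM primer extension and CE.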

[4] = ATG_NF_kB_CIS: Attagene CIS-FACTORIAL HepG2 Assay for human Nuclear Factor Kappa B (NF-kB) (AID 2282991); details: HepG2 Attagene cis-factorial NF-kB reporter mRNA; actives raise or lower the signal
Procedure, shortened: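 HepG2, transient multi-reporter transfection, cis promoter elements (endogenous TFs). 24 h exposure. Total RNA → RT → PCR → 6-FAM label → HpaI → CE. Gain/loss vs DMSO.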

[5] = ATG_NRF2_ARE_CIS: Attagene CIS-FACTORIAL HepG2 Assay for human Nuclear Factor Erythroid 2 Related Factor 2 (NFR2) response to Antioxidant Response Elements (ARE) (AID 2282992); details: HepG2 Attagene ARE/NRF2 reporter, transcription factor activity; actives raise or lower the signal;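 on AC50: reporter mRNA level measured by RT-PCR and capillary electrophoresis fluorescence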
Procedure, shortened: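 Readout: reporter mRNA quantified by RT-PCR plus FAM-labelled primer extension, HpaI digestion and capillary electrophoresis, 24 h after dosing transfected HepG2 cells. Gain or loss of signal is fitted bidirectionally against DMSO baseline.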

[6] = molecular target: Cellular tumor antigen p53 (Homo sapiens) (UniProt P04637); test: ATG_p53_CIS: Attagene CIS-FACTORIAL HepG2 Assay for human p53 Transcription Factor (AID 2282994); details: HepG2 p53 cis-element reporter, Attagene mRNA; actives raise or lower the signal
Procedure, shortened: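 Read-out: reporter mRNA by RT-PCR plus capillary electrophoresis with fluorescence detection. Human HepG2 liver cells carried transfected multi-reporter cis-element constructs, dosed 24 h. Gain or loss of signal fitted bidirectionally against DMSO control.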

[7] = molecular target: human Peroxisome Proliferator-activated Receptor alpha (PPARa), PPARA (gene 5465) (UniProt Q07869); test: ATG_PPARa_TRANS: Attagene TRANS-FACTORIAL HepG2 Assay for human Peroxisome Proliferator-activated Receptor alpha (PPARa) (AID 2283001; active means hit-call score of the fitted dose curve at least 0.9, where 1 is the maximum)
Procedure, shortened: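 Exposure: 24 h, transiently transfected HepG2 cells. Endpoint: GAL4-UAS reporter mRNA, RT-PCR with capillary electrophoresis fluorescence. Baseline: DMSO; increases fitted.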

[8] = molecular target: human Retinoic Acid Receptor beta (RARb), RARB (gene 5915) (UniProt P10826); test: ATG_RARb_TRANS: Attagene TRANS-FACTORIAL HepG2 Assay for human Retinoic Acid Receptor beta (AID 2283004; active means hit-call score of the fitted dose curve at least 0.9, where 1 is the maximum)
Procedure, shortened: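 Induction of reporter mRNA from a chimeric RARb-Gal4 construct was measured by RT-PCR, FAM labelling, HpaI digestion and capillary electrophoresis. Measurements followed 24 h compound treatment of transiently transfected human HepG2 liver cells, with DMSO as baseline.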

[9] = molecular target: Nuclear receptor subfamily 1 group I member 2 (Homo sapiens) (UniProt O75469); test: ATG_PXR_TRANS: Attagene TRANS-FACTORIAL HepG2 Assay for human Pregnane X Receptor (PXR) (AID 2283008; active means hit-call score of the fitted dose curve at least 0.9, where 1 is the maximum)
Procedure, shortened: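 Trans-factorial format: exogenous NR-Gal4 fusion activity, not endogenous factor, in transfected human HepG2 liver cells. After 24 h dosing, RNA isolated, reverse-transcribed, amplified and resolved by capillary electrophoresis; induction scored versus DMSO.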

[10] = molecular target: human Retinoic Acid Receptor gamma (RARg), RARG (gene 5916) (UniProt P13631); test: ATG_RARg_TRANS: Attagene TRANS-FACTORIAL HepG2 Assay for human Retinoic Acid Receptor gamma (RARg) (AID 2283009; active means hit-call score of the fitted dose curve at least 0.9, where 1 is the maximum)
Procedure, shortened: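 Gain-of-signal relative to DMSO is reported from fluorescent capillary electrophoresis of RT-PCR reporter products. These came from HepG2 cells expressing transfected RARg-GAL4 chimeras with UAS reporters, harvested 24 h after dosing.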

[11] = BSK_3C_TissueFactor: BioMAP Diversity Plus: 3C Assay for Tissue Factor Biomarker Activity (AID 2282997); details: BioMAP 3C HUVEC, tissue factor biomarker readout; actives raise or lower the signal
Procedure, shortened: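 Tissue factor on primary human umbilical vein endothelium was read by ELISA 24 h after dosing, gain or loss relative to DMSO. Cytotoxicity ran alongside via SRB (0.1%, TCA-fixed, 560 nm).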

[12] = BSK_3C_uPAR: BioMAP Diversity Plus: 3C Assay for Urokinase-type plasminogen activator receptor (uPAR) Biomarker Activity (AID 2282998); details: BioMAP 3C HUVEC, uPAR biomarker ELISA; actives raise or lower the signal
Procedure, shortened: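 Dose primary human umbilical vein endothelial cells, incubate 24 h, measure cell-surface uPAR by ELISA, then fit the signal in both directions against the DMSO negative control.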

[13] = BSK_3C_VCAM1: BioMAP Diversity Plus: 3C Assay for Vascular cell adhesion molecule 1 (VCAM1) Biomarker Activity (AID 2282999); details: BioMAP 3C HUVEC, VCAM1 ELISA, cytokine-stimulated; actives raise or lower the signal
Procedure, shortened: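 Vascular primary endothelium (human umbilical vein) was exposed to chemicals and assayed 24 h later. VCAM-1 levels came from ELISA, with DMSO serving as baseline for bidirectional fitting.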

[14] = BSK_4H_Eotaxin3: BioMAP Diversity Plus: 4H Assay for Eotaxin 3 Biomarker Activity (AID 2283000); details: primary human endothelial cells (HUVEC); actives raise or lower the signal
Procedure, shortened: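 Human umbilical vein endothelial cells (BSK_4H system) dosed with test chemical; Eotaxin-3 (CCL26) measured by ELISA 24 h after dosing. Bidirectional curve fitting relative to DMSO negative control as baseline.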

[15] = read-out: Intercellular Adhesion Molecule 1 (ICAM1), ICAM1 (gene 3383); test: BSK_3C_ICAM1: BioMAP Diversity Plus: 3C Assay for Intercellular Adhesion Molecule 1 (ICAM1) Biomarker Activity (AID 2283003); details: primary human endothelial cells (HUVEC); actives raise or lower the signal
Procedure, shortened: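 Using DMSO as baseline, bidirectional curve fitting was applied to ICAM-1 ELISA signals from HUVEC in the 3C system, measured 24 h after compound addition.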

[16] = molecular target: Retinoic acid receptor alpha (Homo sapiens) (UniProt P10276); test: ATG_RARa_TRANS: Attagene TRANS-FACTORIAL HepG2 Assay for human Retinoic Acid Receptor alpha (RARa) (AID 2283005; active means hit-call score of the fitted dose curve at least 0.9, where 1 is the maximum)
Procedure, shortened: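 HepG2 cells transiently transfected with multiple reporter units expressing chimeric RARα-GAL4 fusion, with GAL4-UAS-driven reporters. After 24 h compound exposure, reporter mRNA induction quantified by RT-PCR and capillary electrophoresis with fluorescent labeling; gain-of-signal fitted relative to DMSO control.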

[17] = BSK_3C_Proliferation: Cell Proliferation Assessment in the BioMAP Diversity Plus: 3C Assay (AID 2283006); details: primary human endothelial cells (HUVEC);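 on AC50: potency may reflect either rise or fall in cell number versus DMSO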
Procedure, shortened: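 Measured here: sulforhodamine B (0.1%) staining of TCA-fixed sub-confluent umbilical vein endothelial cultures 48 h post-dosing, absorbance 560 nm. DMSO served as negative control and baseline; both signal gain and loss were modelled.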

[18] = ATG_Oct_MLP_CIS: Attagene CIS-FACTORIAL HepG2 Assay for human Octamer-Binding Transcription Factor (Oct) (AID 2282993); details: HepG2 Attagene cis-factorial Oct reporter, mRNA; actives raise or lower the signal
Procedure, shortened: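 Multiplexed cis-reporter assay in human liver HepG2 cells, 24 h incubation. Reporter RNA amplified and labelled, then resolved by capillary electrophoresis; DMSO serves as negative control and baseline.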

[19] = molecular target: human Peroxisome Proliferator-activated Receptor delta (PPARd), PPARD (gene 5467) (UniProt Q03181); test: ATG_PPARd_TRANS: Attagene TRANS-FACTORIAL HepG2 Assay for human Peroxisome Proliferator-activated Receptor delta (PPARd) (AID 2283002; active means hit-call score of the fitted dose curve at least 0.9, where 1 is the maximum)
Procedure, shortened: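 Measured quantity: GAL4-UAS reporter transcript induction in HepG2 after 24 h chemical dosing, with NR-Gal4 chimeras supplied by transient transfection. Detection by RT-PCR and capillary electrophoresis; upward fit against DMSO.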

[20] = molecular target: Peroxisome proliferator-activated receptor gamma (Homo sapiens) (UniProt P37231); test: ATG_PPARg_TRANS: Attagene TRANS-FACTORIAL HepG2 Assay for human Peroxisome Proliferator-activated Receptor-gamma (PPARg) (AID 2283007; active means hit-call score of the fitted dose curve at least 0.9, where 1 is the maximum)
Procedure, shortened: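 Multiplexed reporter transcription units in HepG2, 24 h dosing, reporter transcripts quantified by fluorescent RT-PCR and capillary electrophoresis. Increase over DMSO scored.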

Measured: AC50

Cellular tumor antigen p53 (Homo sapiens), sequence (P04637 whole entry, looked up): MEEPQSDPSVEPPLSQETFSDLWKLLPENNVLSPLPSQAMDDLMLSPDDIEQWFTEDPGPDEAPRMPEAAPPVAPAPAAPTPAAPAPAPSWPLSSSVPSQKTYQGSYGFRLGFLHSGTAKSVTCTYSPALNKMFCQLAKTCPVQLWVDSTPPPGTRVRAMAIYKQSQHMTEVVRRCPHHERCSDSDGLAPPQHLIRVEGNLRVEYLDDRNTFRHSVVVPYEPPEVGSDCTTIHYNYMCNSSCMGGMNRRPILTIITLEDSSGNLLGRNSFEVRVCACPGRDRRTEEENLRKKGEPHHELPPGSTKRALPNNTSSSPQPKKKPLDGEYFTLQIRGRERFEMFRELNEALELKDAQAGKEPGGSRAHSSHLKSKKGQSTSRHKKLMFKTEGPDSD
human Peroxisome Proliferator-activated Receptor delta (PPARd), PPARD (gene 5467), sequence (Q03181 whole entry, looked up, the tested form may be a part): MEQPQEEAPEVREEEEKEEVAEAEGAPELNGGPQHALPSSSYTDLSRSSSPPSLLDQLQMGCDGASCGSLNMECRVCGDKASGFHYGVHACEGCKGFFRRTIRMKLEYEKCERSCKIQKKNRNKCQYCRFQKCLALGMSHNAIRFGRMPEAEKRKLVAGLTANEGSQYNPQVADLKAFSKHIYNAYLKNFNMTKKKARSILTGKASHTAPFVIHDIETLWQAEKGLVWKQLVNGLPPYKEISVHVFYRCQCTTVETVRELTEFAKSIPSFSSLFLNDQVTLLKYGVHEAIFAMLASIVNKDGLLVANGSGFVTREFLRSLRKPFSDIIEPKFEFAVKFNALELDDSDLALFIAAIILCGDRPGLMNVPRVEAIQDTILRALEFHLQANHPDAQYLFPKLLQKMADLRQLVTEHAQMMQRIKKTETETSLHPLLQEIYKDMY
Peroxisome proliferator-activated receptor gamma (Homo sapiens), sequence (P37231 whole entry, looked up): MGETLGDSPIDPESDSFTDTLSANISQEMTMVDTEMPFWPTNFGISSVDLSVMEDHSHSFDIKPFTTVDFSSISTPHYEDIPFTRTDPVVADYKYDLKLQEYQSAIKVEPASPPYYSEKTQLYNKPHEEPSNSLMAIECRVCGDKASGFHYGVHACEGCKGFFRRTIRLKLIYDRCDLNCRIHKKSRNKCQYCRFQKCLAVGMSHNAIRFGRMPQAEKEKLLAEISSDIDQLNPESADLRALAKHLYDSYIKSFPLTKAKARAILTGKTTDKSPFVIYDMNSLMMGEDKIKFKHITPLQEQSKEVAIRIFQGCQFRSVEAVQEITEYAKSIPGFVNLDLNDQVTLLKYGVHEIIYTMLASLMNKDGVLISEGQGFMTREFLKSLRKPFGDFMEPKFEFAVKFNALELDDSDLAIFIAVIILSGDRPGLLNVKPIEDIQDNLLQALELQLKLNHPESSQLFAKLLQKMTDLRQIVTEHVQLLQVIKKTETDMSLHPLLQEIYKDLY
human Peroxisome Proliferator-activated Receptor alpha (PPARa), PPARA (gene 5465), sequence (Q07869 whole entry, looked up, the tested form may be a part): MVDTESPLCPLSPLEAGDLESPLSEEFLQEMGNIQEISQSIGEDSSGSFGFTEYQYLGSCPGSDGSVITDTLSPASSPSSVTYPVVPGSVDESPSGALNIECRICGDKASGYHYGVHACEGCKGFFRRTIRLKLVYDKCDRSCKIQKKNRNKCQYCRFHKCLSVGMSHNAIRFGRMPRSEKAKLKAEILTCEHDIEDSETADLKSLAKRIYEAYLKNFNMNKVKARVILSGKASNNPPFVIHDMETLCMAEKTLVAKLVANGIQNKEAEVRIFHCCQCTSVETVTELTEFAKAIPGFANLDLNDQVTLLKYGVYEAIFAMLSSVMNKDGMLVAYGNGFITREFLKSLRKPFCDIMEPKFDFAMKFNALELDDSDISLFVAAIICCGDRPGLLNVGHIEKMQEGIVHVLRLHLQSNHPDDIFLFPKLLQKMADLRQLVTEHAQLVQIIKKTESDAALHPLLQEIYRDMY
human Retinoic Acid Receptor beta (RARb), RARB (gene 5915), sequence (P10826 whole entry, looked up, the tested form may be a part): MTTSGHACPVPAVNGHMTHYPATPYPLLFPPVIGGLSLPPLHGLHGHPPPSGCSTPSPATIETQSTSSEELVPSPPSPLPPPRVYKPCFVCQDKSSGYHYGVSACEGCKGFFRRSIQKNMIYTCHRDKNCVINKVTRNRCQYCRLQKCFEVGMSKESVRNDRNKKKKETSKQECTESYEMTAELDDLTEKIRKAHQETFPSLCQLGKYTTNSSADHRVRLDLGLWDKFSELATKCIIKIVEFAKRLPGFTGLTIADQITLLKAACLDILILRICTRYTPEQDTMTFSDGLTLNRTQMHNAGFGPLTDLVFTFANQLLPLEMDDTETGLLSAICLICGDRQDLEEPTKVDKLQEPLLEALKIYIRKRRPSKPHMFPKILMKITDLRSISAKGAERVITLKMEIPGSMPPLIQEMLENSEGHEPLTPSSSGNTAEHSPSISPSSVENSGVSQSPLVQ
Nuclear receptor subfamily 1 group I member 2 (Homo sapiens), sequence (O75469 whole entry, looked up, the tested form may be a part): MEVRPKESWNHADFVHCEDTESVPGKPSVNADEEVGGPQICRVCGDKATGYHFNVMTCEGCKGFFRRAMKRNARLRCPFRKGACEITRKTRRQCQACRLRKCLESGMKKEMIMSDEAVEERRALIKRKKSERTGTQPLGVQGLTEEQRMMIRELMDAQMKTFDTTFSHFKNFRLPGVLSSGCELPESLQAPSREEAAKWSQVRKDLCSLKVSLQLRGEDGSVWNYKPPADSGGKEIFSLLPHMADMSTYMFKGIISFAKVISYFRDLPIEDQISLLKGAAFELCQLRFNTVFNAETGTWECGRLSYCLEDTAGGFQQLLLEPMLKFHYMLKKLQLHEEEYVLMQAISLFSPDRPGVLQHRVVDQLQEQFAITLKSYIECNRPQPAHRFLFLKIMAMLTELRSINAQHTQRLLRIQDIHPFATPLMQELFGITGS
Retinoic acid receptor alpha (Homo sapiens), sequence (P10276 whole entry, looked up, the tested form may be a part): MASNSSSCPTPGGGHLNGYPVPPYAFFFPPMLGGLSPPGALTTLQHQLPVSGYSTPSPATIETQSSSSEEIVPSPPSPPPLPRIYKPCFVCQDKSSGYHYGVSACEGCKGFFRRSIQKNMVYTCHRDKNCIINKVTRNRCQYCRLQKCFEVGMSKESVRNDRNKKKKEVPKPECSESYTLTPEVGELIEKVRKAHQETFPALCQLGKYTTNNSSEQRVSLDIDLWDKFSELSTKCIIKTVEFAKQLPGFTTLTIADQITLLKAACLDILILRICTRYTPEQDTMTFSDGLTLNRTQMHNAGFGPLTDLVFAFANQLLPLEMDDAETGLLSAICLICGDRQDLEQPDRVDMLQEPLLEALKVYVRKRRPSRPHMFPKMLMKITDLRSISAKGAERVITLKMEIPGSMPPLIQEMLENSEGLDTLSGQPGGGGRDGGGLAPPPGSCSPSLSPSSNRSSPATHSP
Myc proto-oncogene protein (Homo sapiens), sequence (P01106 whole entry, looked up): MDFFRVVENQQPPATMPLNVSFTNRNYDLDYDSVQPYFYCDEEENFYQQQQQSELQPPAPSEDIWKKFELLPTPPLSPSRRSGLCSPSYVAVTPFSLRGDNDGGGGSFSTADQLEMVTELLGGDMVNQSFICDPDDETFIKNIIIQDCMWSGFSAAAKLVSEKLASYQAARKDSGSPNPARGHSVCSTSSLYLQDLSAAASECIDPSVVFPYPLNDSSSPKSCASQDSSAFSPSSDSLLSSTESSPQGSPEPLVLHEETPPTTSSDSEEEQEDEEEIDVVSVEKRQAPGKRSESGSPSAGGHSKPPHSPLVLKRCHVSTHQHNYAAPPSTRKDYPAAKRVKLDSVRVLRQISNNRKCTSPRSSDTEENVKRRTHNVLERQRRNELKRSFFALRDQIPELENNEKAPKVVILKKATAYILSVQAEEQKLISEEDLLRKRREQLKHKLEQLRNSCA
human Retinoic Acid Receptor gamma (RARg), RARG (gene 5916), sequence (P13631 whole entry, looked up, the tested form may be a part): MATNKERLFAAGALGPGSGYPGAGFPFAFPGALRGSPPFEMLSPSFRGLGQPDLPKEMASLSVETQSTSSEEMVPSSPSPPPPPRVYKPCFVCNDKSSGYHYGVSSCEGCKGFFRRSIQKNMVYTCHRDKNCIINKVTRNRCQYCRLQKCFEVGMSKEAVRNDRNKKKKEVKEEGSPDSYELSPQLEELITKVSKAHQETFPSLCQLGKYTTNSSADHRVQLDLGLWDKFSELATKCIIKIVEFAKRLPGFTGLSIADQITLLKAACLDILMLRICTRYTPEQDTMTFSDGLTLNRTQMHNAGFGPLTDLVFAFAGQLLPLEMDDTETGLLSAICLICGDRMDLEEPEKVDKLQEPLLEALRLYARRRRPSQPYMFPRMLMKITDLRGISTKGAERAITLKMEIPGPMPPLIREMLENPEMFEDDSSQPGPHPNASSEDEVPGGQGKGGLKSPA
Nuclear respiratory factor 1 (Homo sapiens), sequence (Q16656 whole entry, looked up): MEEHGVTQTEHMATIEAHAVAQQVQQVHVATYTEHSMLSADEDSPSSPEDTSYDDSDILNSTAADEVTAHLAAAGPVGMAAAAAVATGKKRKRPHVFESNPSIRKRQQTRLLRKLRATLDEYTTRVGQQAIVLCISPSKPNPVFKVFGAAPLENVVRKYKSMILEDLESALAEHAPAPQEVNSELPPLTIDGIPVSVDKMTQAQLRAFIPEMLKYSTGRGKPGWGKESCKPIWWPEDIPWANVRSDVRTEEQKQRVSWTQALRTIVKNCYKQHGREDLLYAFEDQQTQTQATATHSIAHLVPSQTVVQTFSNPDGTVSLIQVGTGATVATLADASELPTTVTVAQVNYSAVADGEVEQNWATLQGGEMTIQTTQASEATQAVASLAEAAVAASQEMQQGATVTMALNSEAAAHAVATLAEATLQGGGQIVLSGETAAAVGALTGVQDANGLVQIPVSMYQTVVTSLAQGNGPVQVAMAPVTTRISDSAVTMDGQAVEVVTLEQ

O=C(/C=C/c1ccc(O)cc1)CC(=O)/C=C/c1ccc(O)cc1
inactive: [1] | [2] | [3] | [4] | [6] | [7] | [8] | [9] | [10]
active: [5] 2.65 µM

CCCCCCCCCCCCc1ccccc1S(=O)(=O)O
active: [17] 32.3 µM | [9] 3.52 µM
inactive: [1] | [2] | [3] | [4] | [5] | [6] | [11] | [12] | [13] | [14] | [7] | [15] | [8] | [16] | [10]

OC1CCC(C2CCCCC2)CC1 (centres undefined)
active: [5] 140 µM [middle of 4 runs] | [9] 23.9 µM
inactive: [1] | [2] | [3] | [18] | [6] | [11] | [12] | [13] | [14] | [7] | [19] | [15] | [8] | [17] | [20] | [9]

NC(=O)N1C(=O)C(C(=O)c2cc(Cl)cs2)c2cc(F)c(Cl)cc21 (centres undefined)
inactive: [1] | [2] | [3] | [6] | [13] | [7] | [19] | [15] | [8] | [16] | [10]
active: [5] 6.05 µM | [18] 11 µM | [11] 5.53 µM | [12] 14.7 µM | [14] 14.9 µM | [17] 11 µM | [9] 11 µM

CCCCCCC(=O)O
inactive: [1] | [2] | [3] | [5] | [18] | [6] | [11] | [12] | [13] | [14] | [7] | [15] | [17] | [9]

CCCCCCCC(=O)O
inactive: [1] | [2] | [3] | [5] | [6] | [11] | [12] | [13] | [14] | [7] | [15] | [17] | [9]

COC(=O)CCCCC(=O)OC
inactive: [1] | [2] | [3] | [5] | [6] | [11] | [12] | [13] | [14] | [7] | [19] | [15] | [16] | [17] | [9]

Cc1cc(C)c(O)c(C)c1
active: [5] 27.7 µM
inactive: [1] | [2] | [3] | [6] | [11] | [12] | [13] | [14] | [7] | [15] | [8] | [16] | [17] | [20] | [9] | [10]

CCc1nn(C2CCCCC2)c2cc(C3(C#N)CCC(C(=O)O)CC3)ccc12 (centres undefined)
inactive: [2] | [3] | [5] | [6] | [11] | [19] | [15] | [8] | [16] | [9]
active: [1] 100 µM | [4] 24.9 µM | [12] 7.5 µM | [13] 4 µM | [14] 16.5 µM | [17] 6.36 µM

CCCCC(CC)COC(=O)CCCCC(=O)OCc1ccccc1 (centres undefined)
active: [9] 17.8 µM
inactive: [1] | [2] | [3] | [5] | [18] | [6] | [11] | [12] | [13] | [14] | [7] | [19] | [15] | [17] | [10]
